# Inconclusive results are not listed. A number with no mark means an inactive call. The source made the active and inactive calls. Calls come from the whole dose curve.
# Experiment: Nuclear factor erythroid 2-related factor 2/antioxidant responsive element (Nrf2/ARE) small molecule agonists: luciferase reporter gene qHTS assay in human keratinocytes (AID 1919969); note: nearly all actives have a fitted effect of over 35% in size
# Conditions: KeratinoSens HaCaT ARE-luciferase, luminescence, 24 h; series mostly up to 92.4 µM; activity, positive = activation: at the top concentration
# Description: National Center for Advancing Translational Sciences [NCATS]
# Division of Preclinical Innovation [DPI]
# U.S. Environmental Protection Agency [EPA]
# National Institutes of Environmental Health Sciences [NIEHS]
# National Toxicology Program [NTP]
# U.S. Food and Drug Administration [FDA]
# Oxidative stress has been implicated in the pathogenesis of a variety of diseases ranging from cancer to neurodegeneration. The antioxidant response element (ARE) signaling pathway plays an important role in the amelioration of oxidative stress. The KeratinoSens (Givaudan, Switzerland) is an in vitro test method which quantifies luciferase induction as a measure of activation of Keap1-Nrf2-antioxidationt/electrophile response element (ARE) dependant pathway in HaCaT human keratinocytes stably transfected with a selectable plasmid. The KeratinoSens assay is a cell-based assay with a reporter cell line to detect potential skin sensitizers by their ability to induce the Nrf2/ARE-response. The activation of the report gene under culture conditions can be detected by ONE-Glo Luciferase Assay System (Promega, Madison, WI). This cell line has been used to screen the Tox21 10K compound library to identify agonists that induce oxidative stress. The cytotoxicity of the Tox21 compound library against the KS-ARE cell line was tested in parallel by measuring the cell viability using CellTiter- Fluor assay system (Promega, Madison, WI) in the same wells.
# HaCaT derived cell line KeratinoSens were dispensed at 1,500 cells/5uL/well in 1536-well white wall/solid bottom plates using a Multidrop Combi (ThermoFisher Scientific, Waltham, MA) dispenser. After the assay plates were incubated at 37 C/5% CO2 for 5 h, 23 nL of compounds dissolved in DMSO, positive controls or DMSO only was transferred to the assay plate by a pintool workstation (Kalypsys, San Diego, CA). The plates were incubated at 37 C/5% CO2 for 23 h, followed by addition of 1uL/well of CellTiter-Fluor reagent into the assay plates using a Flying Reagent Dispenser (Aurora Discovery, San Diego, CA) for cell viability readout that measures cytotoxicity. After 1 h incubation at 37 C/5% CO2 the fluorescence intensity was measured using a ViewLux (PerkinElmer, Shelton, CT) plate reader. Then 4uL/well of One-Glo were added using a Flying Reagent Dispenser. After the plates were incubated at room temperature for 30 min, the luminescence intensity in the assay plates was measured using ViewLux plate reader.
# % is set by controls: 0 for no effect and ±100 for the full control effect; potency is the fitted concentration of half-maximal effect.
SMILES,Potency,"activity, positive = activation"
CCNS(=O)(=O)C(F)(F)C(F)(F)C(F)(F)C(F)(F)C(F)(F)C(F)(F)C(F)(F)C(F)(F)F,58.5 µM (active),–
OC(Cn1cncn1)(c1ccc(F)cc1)c1ccccc1F (stereo not given),–,-9.23%
CCN(CC)C(C)C(=O)c1ccccc1 (stereo not given),–,-4.81% [at 42.5 µM]
CCN(CCO)CCn1c(Cc2ccccc2)nc2c1c(=O)n(C)c(=O)n2C,–,-4.56% [at 42.5 µM]
CCOP(=O)(OCC)Oc1nc(Cl)c(Cl)cc1Cl,–,7.49%
C(COCC1CO1)OCC1CO1 (stereo not given),68.6 µM (active),–
O=[N+]([O-])c1ccc(O)c([N+](=O)[O-])c1,inactive,–
CC(=O)Nc1cc([As](=O)(O)O)ccc1O,–,2.05% [at 42.5 µM]
CC[N+]1(CCOC(=O)C(O)(c2ccccc2)c2ccccc2)CCCCC1,–,5.05% [at 42.5 µM]
C[C@]12CC[C@H]3[C@@H](CCC4=CC(=O)CC[C@@]43C)[C@@H]1CC[C@@H]2C(=O)O,–,4.42% [at 42.5 µM]
CCOP(=S)(OCC)Oc1cc(Cl)c(Br)cc1Cl,61.1 µM (active),–
Cc1nc2ccccc2c(=O)n1-c1ccccc1Cl,–,-7.17%
Nc1ccc(Cl)cc1C(=O)c1ccccc1F,–,3.83% [at 42.5 µM]
CN(C)S(=O)(=O)N(SC(F)(Cl)Cl)c1ccccc1,4.86 µM (active),–
CCC#N,–,-8.99%
CCCCOP(=O)(O)OCCCC,–,-3.64%
CC(C)c1c(CN(C)C(C)Cc2ccccc2)n(C)n(-c2ccccc2)c1=O (stereo not given),–,0.718% [at 42.5 µM]
CC1NCCOC1c1ccccc1 (stereo not given),–,-3.88% [at 42.5 µM]
CC(Cc1ccccc1)NCc1ccccc1Cl (stereo not given),–,25.1% [at 42.5 µM]
O=C=Nc1ccc(Cl)cc1,68.6 µM (active),–

SMILES,Potency,"activity, positive = activation"
Nc1ccc2c(c1)Cc1ccccc1-2,–,7.43%
COC1=CC(=O)O[C@@H](/C=C/c2ccc3c(c2)OCO3)C1,–,7.05%
ClC1=C(Cl)[C@]2(Cl)[C@H]3[C@H]([C@@H]4C=C[C@H]3C4)[C@@]1(Cl)C2(Cl)Cl,inactive,–
N#CC(CCc1ccc(Cl)cc1)(Cn1cncn1)c1ccccc1 (stereo not given),–,23.9%
[Cl][Sn]([c]1ccccc1)([c]1ccccc1)[c]1ccccc1,0.58 µM (active),–
CO/C=C(/C(=O)OC)c1ccccc1COc1cccc(C(F)(F)F)n1,–,0.427%
COc1cnc(OC)n2nc(NS(=O)(=O)c3c(OCC(F)F)cccc3C(F)(F)F)nc12,–,-5.84%
CCC(C)(C)O,–,-2.9%
C[C@H](N)[C@H](O)c1ccc(O)c(O)c1,–,6.5% [at 42.5 µM]
C[C@@H]1CC2=CC(=O)CC[C@@H]2[C@H]2CC[C@@]3(C)[C@@H](CC[C@]3(C)O)[C@@H]21,–,6.54% [at 42.5 µM]
CCOC(=O)NC(=S)Nc1ccccc1NC(=S)NC(=O)OCC,54.5 µM (active),–
CC(C)CC(N(C)C)C1(c2ccc(Cl)cc2)CCC1 (stereo not given),–,7.16% [at 42.5 µM]
CCn1cc[n+](C)c1 (tested in a mixture with another compound),–,-6.92%
ClC(Cl)C(Cl)(Cl)Cl,–,-1.51%
Cc1nnc2n1-c1sc(CCc3ccc(CC(C)C)cc3)cc1C(c1ccccc1Cl)=NC2C (stereo not given),–,-48.6% [at 42.5 µM]
CCCCCCCCCCCCN=C(N)N,–,-21.7% [at 3.27 µM]
C[N+]1(CCF)[C@@H]2CC[C@H]1CC(OC(=O)C(O)(c1ccccc1)c1ccccc1)C2 (stereo not given in full),–,4.66% [at 42.5 µM]
C=CCC1=C(C)C(OC(=O)C2C(C=C(C)C)C2(C)C)CC1=O (stereo not given),23 µM (active),–
COc1ccc2c(c1OC)C(=O)O[C@H]2[C@@H]1c2cc3c(cc2CCN1C)OCO3,–,-4.38% [at 42.5 µM]
CCCN(CCCl)c1c([N+](=O)[O-])cc(C(F)(F)F)cc1[N+](=O)[O-],–,9.69%

# — PubChem BioAssay (Tox21)
